Experimental data from article PMC7862700, “An all-to-all approach to the identification of sequence-specific readers for epigenetic DNA modifications on cytosine”.

What was measured:
Experiment in all cases: DAPPL (digital affinity profiling via proximity ligation, sequencing); 10 mM Tris-HCl pH 7.5, 50 mM NaCl, 1 mM DTT, 4% glycerol, room temperature, 30 min; GST-TFs on glutathione beads, 16-mer random dsDNA library, 0.1% formaldehyde crosslink after washing; high values mean tight binding
Conditions in all cases: protein: recombinant; tags: N-terminal GST; dsDNA, one strand shown
FLI1 = biological target: T1, FLI1 (Homo sapiens, UniProt Q01543 1-452)
T1 sequence: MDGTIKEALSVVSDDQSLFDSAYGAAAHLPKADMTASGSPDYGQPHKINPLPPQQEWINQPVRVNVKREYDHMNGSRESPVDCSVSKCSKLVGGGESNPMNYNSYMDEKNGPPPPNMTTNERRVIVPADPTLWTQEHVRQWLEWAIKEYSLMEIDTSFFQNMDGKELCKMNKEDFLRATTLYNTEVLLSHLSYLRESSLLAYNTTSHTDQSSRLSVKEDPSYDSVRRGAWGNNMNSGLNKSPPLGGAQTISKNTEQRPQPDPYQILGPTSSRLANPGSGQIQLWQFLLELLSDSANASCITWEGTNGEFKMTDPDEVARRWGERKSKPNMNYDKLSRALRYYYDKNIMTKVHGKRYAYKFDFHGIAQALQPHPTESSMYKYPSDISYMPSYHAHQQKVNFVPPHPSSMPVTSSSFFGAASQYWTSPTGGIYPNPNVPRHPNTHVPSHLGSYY
Procedure, shortened: (§1)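 After expression in yeast as GST fusions, human transcription factors were bound to glutathione beads, DNA-barcoded and mixed with a tag-only sample. The pools were incubated with 200 nmole of a 16-mer random double-stranded DNA library in Tris/NaCl/DTT/glycerol buffer (30 min, room temperature), washed and crosslinked with 0.1% formaldehyde. Proximity ligation with BsaI/T4 ligase ran for 1 h at 37 °C, before PCR amplification and sequencing on an Illumina NextSeq500. Binding signal is a hexamer's read frequency for a factor divided by its frequency for the tag-only sample.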

ELK1 = biological target: T2, ELK1 (Homo sapiens, UniProt P19419 1-428)
T2 sequence: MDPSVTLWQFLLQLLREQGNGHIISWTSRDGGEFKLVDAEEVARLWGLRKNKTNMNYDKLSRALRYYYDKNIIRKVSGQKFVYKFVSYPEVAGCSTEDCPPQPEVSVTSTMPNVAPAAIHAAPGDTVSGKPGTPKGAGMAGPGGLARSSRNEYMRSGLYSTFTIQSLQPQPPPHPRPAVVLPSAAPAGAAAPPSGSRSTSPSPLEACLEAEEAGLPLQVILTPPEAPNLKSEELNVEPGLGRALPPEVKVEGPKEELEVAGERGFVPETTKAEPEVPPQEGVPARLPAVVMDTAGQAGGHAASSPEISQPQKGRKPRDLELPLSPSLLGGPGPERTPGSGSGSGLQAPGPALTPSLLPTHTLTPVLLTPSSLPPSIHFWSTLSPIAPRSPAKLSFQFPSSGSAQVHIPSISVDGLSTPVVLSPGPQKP
Procedure, shortened: as §1

GABPA = biological target: T3, GABPA (Homo sapiens, UniProt Q06546 1-454)
T3 sequence: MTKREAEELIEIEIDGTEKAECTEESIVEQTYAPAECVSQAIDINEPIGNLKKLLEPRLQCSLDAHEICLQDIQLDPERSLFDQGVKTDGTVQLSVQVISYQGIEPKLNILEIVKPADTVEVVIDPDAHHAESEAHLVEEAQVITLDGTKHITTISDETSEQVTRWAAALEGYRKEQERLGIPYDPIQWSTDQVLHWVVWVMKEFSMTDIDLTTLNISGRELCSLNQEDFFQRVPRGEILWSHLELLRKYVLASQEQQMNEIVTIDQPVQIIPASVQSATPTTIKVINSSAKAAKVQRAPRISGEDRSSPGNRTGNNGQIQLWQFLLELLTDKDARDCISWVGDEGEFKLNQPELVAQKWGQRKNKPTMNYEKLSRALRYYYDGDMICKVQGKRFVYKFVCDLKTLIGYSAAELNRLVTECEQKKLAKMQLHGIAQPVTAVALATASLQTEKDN
Procedure, shortened: as §1

ERG = biological target: T4, ERG (Homo sapiens, UniProt P11308 1-479)
T4 sequence: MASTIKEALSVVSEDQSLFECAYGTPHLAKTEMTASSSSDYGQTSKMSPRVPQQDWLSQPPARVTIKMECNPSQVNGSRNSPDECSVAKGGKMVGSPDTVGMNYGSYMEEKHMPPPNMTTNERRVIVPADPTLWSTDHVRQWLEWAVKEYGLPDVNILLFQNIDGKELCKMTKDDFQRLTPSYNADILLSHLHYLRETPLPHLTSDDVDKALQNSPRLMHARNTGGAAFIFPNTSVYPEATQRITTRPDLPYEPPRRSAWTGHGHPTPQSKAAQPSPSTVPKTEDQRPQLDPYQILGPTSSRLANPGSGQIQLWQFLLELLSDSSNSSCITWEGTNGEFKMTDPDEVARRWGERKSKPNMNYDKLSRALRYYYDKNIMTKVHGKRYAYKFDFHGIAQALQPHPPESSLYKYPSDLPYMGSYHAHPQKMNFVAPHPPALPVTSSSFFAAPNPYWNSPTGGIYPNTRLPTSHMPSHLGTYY
Procedure, shortened: as §1

ELF1 = ELF1 (Homo sapiens, UniProt P32519 1-619)
Procedure, shortened: as §1

EHF = biological target: T5, EHF (Homo sapiens, UniProt Q9NZC4 1-300)
T5 sequence: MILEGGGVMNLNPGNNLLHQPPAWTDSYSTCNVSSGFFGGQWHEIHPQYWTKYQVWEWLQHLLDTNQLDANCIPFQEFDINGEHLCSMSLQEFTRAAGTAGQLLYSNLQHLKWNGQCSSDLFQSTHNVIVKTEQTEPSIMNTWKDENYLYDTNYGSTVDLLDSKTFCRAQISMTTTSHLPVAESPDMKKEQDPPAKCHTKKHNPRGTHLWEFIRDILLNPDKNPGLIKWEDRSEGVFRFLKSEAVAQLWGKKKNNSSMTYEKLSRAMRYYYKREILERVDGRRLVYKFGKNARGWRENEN
Procedure, shortened: as §1

SPI1 = SPI1 (Homo sapiens, UniProt P17947 1-270)
Procedure, shortened: as §1

SPIB = SPIB (Homo sapiens, UniProt Q01892 1-262)
Procedure, shortened: as §1

ELK3 = biological target: T6, ELK3 (Homo sapiens, UniProt P41970 1-407)
T6 sequence: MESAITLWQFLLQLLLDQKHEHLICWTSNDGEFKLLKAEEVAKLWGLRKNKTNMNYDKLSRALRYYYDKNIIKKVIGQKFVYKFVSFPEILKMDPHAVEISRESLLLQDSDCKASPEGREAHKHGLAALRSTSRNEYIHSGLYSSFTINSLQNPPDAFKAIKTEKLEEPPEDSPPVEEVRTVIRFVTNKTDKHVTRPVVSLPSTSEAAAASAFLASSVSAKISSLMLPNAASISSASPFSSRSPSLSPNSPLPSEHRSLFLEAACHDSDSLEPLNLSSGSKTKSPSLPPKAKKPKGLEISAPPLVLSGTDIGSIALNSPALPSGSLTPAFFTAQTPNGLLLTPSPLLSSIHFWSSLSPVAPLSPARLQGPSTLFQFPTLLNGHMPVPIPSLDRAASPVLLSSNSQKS
Procedure, shortened: as §1

FEV = biological target: T7, FEV (Homo sapiens, UniProt Q99581 1-238)
T7 sequence: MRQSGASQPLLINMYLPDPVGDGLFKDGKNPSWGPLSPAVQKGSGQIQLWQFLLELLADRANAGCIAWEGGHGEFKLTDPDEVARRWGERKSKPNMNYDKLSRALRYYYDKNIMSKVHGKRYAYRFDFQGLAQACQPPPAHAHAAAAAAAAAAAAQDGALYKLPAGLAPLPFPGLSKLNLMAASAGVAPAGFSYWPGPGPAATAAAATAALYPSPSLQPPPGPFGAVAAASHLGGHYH
Procedure, shortened: as §1

ETV5 = ETV5 (Homo sapiens, UniProt P41161 1-510)
Procedure, shortened: as §1

SPIC = biological target: T8, SPIC (Homo sapiens, UniProt Q8N5J4 1-248)
T8 sequence: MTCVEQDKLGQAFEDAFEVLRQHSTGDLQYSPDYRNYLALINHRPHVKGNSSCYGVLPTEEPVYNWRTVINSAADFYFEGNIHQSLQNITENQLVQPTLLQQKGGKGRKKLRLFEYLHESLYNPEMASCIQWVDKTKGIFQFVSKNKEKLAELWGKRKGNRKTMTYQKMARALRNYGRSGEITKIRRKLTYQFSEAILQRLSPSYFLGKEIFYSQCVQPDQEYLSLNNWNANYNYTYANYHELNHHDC
Procedure, shortened: as §1

ELF4 = ELF4 (Homo sapiens, UniProt Q99607 1-663)
Procedure, shortened: as §1

ETV1 = ETV1 (Homo sapiens, UniProt P50549 1-477)
Procedure, shortened: as §1

ERF = biological target: T9, ERF (Homo sapiens, UniProt P50548 1-548)
T9 sequence: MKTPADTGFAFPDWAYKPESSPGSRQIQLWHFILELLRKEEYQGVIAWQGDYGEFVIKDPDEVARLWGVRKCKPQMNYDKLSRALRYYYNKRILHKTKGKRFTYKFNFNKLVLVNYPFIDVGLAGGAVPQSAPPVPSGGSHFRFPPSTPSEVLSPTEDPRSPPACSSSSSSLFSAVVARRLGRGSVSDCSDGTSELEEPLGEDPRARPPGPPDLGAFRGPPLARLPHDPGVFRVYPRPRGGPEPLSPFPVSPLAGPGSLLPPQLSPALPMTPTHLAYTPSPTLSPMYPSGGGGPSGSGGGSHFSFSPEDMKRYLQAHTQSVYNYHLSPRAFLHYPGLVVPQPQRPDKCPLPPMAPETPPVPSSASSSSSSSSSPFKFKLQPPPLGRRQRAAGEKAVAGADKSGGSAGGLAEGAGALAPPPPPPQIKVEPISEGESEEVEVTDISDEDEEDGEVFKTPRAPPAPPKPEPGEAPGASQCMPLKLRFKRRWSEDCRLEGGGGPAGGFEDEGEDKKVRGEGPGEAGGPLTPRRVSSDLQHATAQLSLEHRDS
Procedure, shortened: as §1

ETV3L = biological target: T10, ETV3L (Homo sapiens, UniProt Q6ZN32 1-361)
T10 sequence: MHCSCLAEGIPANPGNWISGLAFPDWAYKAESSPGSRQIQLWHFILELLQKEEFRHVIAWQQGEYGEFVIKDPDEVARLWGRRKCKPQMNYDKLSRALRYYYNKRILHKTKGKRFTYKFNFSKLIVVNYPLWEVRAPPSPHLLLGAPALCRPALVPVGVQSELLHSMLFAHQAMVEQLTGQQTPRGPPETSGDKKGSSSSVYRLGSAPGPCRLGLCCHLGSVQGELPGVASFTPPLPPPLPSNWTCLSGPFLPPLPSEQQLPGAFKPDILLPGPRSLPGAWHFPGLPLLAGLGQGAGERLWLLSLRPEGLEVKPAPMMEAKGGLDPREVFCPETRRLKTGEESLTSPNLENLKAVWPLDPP
Procedure, shortened: as §1

ETS2 = biological target: T11, ETS2 (Homo sapiens, UniProt P15036 1-469)
T11 sequence: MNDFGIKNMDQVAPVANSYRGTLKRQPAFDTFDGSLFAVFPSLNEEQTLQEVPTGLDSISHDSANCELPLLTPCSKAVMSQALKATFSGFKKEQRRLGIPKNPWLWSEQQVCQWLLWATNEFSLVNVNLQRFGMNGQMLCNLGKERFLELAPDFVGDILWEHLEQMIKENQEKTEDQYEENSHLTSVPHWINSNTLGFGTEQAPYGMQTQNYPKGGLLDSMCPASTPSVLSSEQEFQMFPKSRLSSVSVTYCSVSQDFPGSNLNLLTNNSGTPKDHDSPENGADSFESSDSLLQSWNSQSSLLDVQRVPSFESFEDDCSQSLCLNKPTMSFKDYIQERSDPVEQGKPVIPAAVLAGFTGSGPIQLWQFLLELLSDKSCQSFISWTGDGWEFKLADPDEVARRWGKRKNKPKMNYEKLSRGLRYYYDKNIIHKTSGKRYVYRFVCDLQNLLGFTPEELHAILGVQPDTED
Procedure, shortened: as §1

SPDEF = biological target: T12, SPDEF (Homo sapiens, UniProt O95238 1-335)
T12 sequence: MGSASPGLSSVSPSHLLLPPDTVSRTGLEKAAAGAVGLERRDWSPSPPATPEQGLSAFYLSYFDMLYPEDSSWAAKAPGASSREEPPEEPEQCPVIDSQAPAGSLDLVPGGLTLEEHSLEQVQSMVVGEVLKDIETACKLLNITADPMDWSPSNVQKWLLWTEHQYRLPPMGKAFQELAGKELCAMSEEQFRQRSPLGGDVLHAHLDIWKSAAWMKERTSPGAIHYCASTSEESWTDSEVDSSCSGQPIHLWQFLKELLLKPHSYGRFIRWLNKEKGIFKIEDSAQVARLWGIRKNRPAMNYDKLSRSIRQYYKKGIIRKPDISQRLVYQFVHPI
Procedure, shortened: as §1

ETV3 = biological target: T13, ETV3 (Homo sapiens, UniProt P41162-2 1-143)
T13 sequence: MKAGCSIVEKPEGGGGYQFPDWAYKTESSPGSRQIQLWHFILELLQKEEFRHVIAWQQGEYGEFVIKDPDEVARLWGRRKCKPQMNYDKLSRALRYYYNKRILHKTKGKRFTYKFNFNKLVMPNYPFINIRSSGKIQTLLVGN
Procedure, shortened: as §1

ETV6 = ETV6 (Homo sapiens, UniProt P41212 1-452)
Procedure, shortened: as §1

Chain of ETV5 (P41161 whole entry): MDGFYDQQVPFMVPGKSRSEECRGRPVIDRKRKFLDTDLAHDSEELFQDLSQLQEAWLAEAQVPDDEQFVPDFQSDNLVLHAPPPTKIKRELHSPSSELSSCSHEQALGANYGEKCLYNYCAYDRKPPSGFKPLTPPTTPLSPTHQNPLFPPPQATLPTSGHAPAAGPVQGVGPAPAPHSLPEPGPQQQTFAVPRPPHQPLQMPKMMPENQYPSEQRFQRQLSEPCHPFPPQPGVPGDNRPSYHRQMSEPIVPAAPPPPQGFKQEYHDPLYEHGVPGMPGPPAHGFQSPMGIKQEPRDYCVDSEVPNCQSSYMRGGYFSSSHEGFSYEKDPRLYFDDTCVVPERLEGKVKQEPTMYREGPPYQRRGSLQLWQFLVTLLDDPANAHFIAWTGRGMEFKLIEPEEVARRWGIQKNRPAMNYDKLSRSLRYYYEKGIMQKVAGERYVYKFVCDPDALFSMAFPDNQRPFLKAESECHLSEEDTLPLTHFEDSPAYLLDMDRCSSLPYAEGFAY
Chain of ETV1 (P50549 whole entry): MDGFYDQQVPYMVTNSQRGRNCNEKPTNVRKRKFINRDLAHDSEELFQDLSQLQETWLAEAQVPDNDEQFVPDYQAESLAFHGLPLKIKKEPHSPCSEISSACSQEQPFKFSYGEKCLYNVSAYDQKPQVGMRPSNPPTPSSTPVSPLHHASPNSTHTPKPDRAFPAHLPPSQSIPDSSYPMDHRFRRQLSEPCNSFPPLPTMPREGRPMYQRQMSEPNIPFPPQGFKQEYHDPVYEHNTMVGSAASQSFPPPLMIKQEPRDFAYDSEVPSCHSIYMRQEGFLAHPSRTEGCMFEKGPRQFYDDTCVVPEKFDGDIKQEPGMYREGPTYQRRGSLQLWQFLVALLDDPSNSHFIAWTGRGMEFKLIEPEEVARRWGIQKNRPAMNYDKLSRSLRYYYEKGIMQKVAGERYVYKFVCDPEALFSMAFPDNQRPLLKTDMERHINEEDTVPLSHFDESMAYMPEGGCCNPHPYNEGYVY
Chain of SPIB (Q01892 whole entry): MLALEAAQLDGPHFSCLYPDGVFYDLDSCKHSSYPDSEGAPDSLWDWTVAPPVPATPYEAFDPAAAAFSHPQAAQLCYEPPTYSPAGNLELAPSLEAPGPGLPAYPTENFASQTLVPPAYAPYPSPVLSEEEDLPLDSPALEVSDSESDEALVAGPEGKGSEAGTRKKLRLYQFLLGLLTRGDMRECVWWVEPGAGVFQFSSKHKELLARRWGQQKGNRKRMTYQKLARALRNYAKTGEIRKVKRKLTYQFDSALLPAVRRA
Chain of ELF1 (P32519 whole entry): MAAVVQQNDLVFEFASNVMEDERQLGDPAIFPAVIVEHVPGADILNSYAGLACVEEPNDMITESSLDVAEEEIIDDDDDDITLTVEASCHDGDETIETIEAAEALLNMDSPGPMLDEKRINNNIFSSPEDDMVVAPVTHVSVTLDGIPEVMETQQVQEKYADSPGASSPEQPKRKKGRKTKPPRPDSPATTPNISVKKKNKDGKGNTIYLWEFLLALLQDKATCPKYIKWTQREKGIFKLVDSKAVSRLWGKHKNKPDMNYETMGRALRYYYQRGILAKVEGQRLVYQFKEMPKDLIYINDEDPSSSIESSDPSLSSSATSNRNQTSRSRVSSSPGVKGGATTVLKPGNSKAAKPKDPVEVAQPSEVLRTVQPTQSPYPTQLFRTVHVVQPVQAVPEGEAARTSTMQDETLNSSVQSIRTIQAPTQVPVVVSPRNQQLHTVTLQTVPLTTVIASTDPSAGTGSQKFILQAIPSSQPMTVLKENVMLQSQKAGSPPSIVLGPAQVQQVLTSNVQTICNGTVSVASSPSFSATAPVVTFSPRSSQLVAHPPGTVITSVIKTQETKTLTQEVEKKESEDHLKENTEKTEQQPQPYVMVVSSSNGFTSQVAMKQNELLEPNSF
Chain of ELF4 (Q99607 whole entry): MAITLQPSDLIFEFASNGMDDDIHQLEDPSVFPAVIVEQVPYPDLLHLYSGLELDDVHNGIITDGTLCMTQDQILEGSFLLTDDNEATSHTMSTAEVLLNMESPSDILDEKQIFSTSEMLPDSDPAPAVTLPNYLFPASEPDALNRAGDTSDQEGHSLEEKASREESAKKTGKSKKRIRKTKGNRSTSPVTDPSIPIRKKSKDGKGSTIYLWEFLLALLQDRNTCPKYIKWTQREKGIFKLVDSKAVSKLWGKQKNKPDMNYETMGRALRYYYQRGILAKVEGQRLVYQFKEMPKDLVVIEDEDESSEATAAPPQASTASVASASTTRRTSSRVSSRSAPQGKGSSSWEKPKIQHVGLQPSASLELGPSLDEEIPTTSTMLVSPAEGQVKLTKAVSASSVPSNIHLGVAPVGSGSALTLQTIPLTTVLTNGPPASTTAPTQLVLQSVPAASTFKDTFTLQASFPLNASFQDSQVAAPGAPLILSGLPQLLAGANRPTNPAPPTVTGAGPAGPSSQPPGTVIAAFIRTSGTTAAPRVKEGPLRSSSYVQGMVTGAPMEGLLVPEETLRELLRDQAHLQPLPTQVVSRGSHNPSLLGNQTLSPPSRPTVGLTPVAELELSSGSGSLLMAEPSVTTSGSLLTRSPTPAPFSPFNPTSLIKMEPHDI
Chain of ETV6 (P41212 whole entry): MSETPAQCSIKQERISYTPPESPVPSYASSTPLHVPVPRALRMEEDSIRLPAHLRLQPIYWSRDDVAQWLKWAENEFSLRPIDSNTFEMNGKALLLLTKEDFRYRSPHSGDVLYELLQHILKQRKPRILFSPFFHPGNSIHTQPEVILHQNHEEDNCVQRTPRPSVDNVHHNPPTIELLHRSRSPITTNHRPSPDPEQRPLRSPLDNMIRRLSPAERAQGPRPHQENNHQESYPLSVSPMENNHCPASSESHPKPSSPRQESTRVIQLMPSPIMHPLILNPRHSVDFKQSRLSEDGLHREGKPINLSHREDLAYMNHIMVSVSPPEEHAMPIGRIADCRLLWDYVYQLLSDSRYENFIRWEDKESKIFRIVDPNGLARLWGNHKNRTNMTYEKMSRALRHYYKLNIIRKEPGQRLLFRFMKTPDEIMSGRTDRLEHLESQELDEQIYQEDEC

ACGATG
binding signal (FLI1): 1.24 fold enrichment (6-mer frequency, TF over GST control) | binding signal (ELK1): 1.06 fold enrichment (6-mer frequency, TF over GST control) | binding signal (GABPA): 1.17 fold enrichment (6-mer frequency, TF over GST control) | binding signal (ERG): 1.13 fold enrichment (6-mer frequency, TF over GST control) | binding signal (ELF1): 1.06 fold enrichment (6-mer frequency, TF over GST control) | binding signal (EHF): 1.16 fold enrichment (6-mer frequency, TF over GST control) | binding signal (SPI1): 1.17 fold enrichment (6-mer frequency, TF over GST control) | binding signal (SPIB): 1.18 fold enrichment (6-mer frequency, TF over GST control) | binding signal (ELK3): 1.17 fold enrichment (6-mer frequency, TF over GST control) | binding signal (FEV): 1.05 fold enrichment (6-mer frequency, TF over GST control) | binding signal (ETV5): 1.12 fold enrichment (6-mer frequency, TF over GST control) | binding signal (SPIC): 1.03 fold enrichment (6-mer frequency, TF over GST control) | binding signal (ELF4): 1.12 fold enrichment (6-mer frequency, TF over GST control) | binding signal (ETV1): 1.12 fold enrichment (6-mer frequency, TF over GST control) | binding signal (ERF): 1.09 fold enrichment (6-mer frequency, TF over GST control) | binding signal (ETV3L): 1.14 fold enrichment (6-mer frequency, TF over GST control) | binding signal (ETS2): 1.12 fold enrichment (6-mer frequency, TF over GST control) | binding signal (SPDEF): 1.14 fold enrichment (6-mer frequency, TF over GST control) | binding signal (ETV3): 1.08 fold enrichment (6-mer frequency, TF over GST control) | binding signal (ETV6): 1.06 fold enrichment (6-mer frequency, TF over GST control)
